# Screening results as filed in PubChem.
# Most compounds without a hit are left out; they make up all but 0.29% or so of the library.
# Mtb hypoxia rep – Mtb hypoxia fluorescent reporter inhibition; M. tuberculosis hypoxia-regulated fluorescent reporter, fluorescence; fluorescence inhibition, % (test concentration not listed); 300,000 compounds, 0.1% hits; AID 1159583; in the data active = fluorescence inhibition mostly above about 23%, no sharp cut-off; inactive = mostly below about 17%
# Yp Topo-I inh – blocks Yersinia pestis topoisomerase I activity. Y. pestis Topo-I cleavage product accumulation, plate reader. activity, % at 10 µM. 360,000 compounds, 0.064% hits. AID 504884; in the data active = activity above about 50%, passing the limit was not always enough
# Vc quorum ag-1 – induces V. cholerae light production without autoinducers | V. cholerae BH1578 lux reporter, luminescence, 6 h | activation, % at 18.7 µM | 350,000 compounds, 0.16% hits | AID 588436; in the data active = activation mostly above about 9.7%, no sharp cut-off
# Vc quorum ag-2 – induces V. cholerae light production without autoinducers | 620 tested, under 10 active | activation, % at 50 µM | shares compounds with Vc quorum ag-1 | V. cholerae BH1578 lux reporter, luminescence, 6 h; call rule not given here
# * = called active by the depositor; i = inactive; · = no result shown.
SMILES,Mtb hypoxia rep,Yp Topo-I inh,Vc quorum ag-1,Vc quorum ag-2
COc1cc(C=NN2C(=O)C3C4c5ccccc5C(c5ccccc54)C3C2=O)ccc1O (configuration not stated),1,·,·,·
O=C(CCC(=O)Nc1ccccc1)NN=Cc1ccncc1,-6,·,·,·
Cc1cc(OC(F)F)ccc1NC(=S)NCCc1ccccc1,-9,7,12,0
CC(=O)N1CCN(C(=O)COc2ccc(Br)cc2)CC1,1,-2,17*,0
CCOc1cc(C=NNC(=O)COc2cccc(C)c2)ccc1OC(=O)c1cccs1,8,·,·,·
O=C(Nc1ccc(Cl)c(Cl)c1)N1CCCCCC1,0,2,i,·
Cc1nc2ncnn2c(C)c1Cc1c(Cl)cccc1Cl,6,3,94*,18
COc1ccc(/C(N)=N/OC(=O)Cc2ccccc2OC)cc1,6,6,12,1
O=C(CSc1nnc(CNC(=O)c2cccs2)o1)NCC1CCCO1 (configuration not stated),14,4,i,·
CCCCn1nnnc1NCc1ccc(N(CC)CC)cc1,15,-9,366*,i
O=C(c1cc(-c2ccncc2)nc2ccc(Br)cc12)N1CCN(c2ccccn2)CC1,·,35,i,·
COC(=O)CN1CCN(C(c2ccccc2)c2ccccc2)CC1,5,9,0,·
CC(=NNC(N)=O)c1ccccc1,5,·,·,·
CC(C)OC(=O)CSc1nnc(SCc2cccc3ccccc23)s1,·,7,29*,0
O=C(Oc1nsnc1N1CCCCC1)N1CCOCC1,23,7,13,0
COC(=O)C1=C(c2ccc(-c3ccccc3)c(F)c2)C[C@@H]2CC[C@H]1N2C(=O)NCc1ccco1,·,56*,i,·
CC(=O)Nc1ccc(NC(=O)CSc2nncn2C)cc1,-5,4,i,·
Fc1ccc(-[n+]2nc(Nc3ccccc3)sc2-c2c3ccccc3cc3ccccc23)cc1,·,-25,0,·
Cn1cc(S(=O)(=O)N2CCCC2)cc1C(=O)N1CCN(c2ccccc2)CC1,-10,-5,0,·
CC1(C)CC(=O)C2=C(C1)NC(Nc1nc3ccccc3o1)=NC2c1ccccn1 (configuration not stated),-4,0,i,·
Cc1cccn2c(/C=N/OCc3ccc(F)cc3)c(-c3ccc(Cl)cc3)nc12,·,-1,i,·
CCOC(=O)C1=C(C)N=C2SCCC(=O)N2C1c1cc(Br)ccc1OC (configuration not stated),-5,-5,12,0
COCCNC(=O)CN1CCN(C(c2ccccc2)c2ccccc2)CC1,6,4,12,0
O=C(CSc1cn(CCNC(=O)c2ccccc2F)c2ccccc12)NCC1CCCO1 (configuration not stated),5,8,i,·
COc1cc(O)oc1C=Nc1ccc(Cl)cc1Cl,0,-9,i,·
SMILES,Mtb hypoxia rep,Yp Topo-I inh,Vc quorum ag-1,Vc quorum ag-2
CC(/C=C/c1ccccc1)=NNC(=O)Cn1nc(C)cc1C,-2,·,·,·
COc1cccc(CNC(=O)C2CSC3(C)CCC(=O)N23)c1 (configuration not stated),4,-2,14,0
Cc1ccc(C=NNC(=O)CNC(=O)Cc2ccccc2)o1,-2,·,·,·
O=C(CC1NC(=O)NC1=O)Nc1ccc(Cl)cc1 (configuration not stated),5,3,7,0
C=CCNC(=S)NN=Cc1ccc(C)c([N+](=O)[O-])c1,3,·,·,·
CCOC1OC(C(=O)NC2CC2)=CC(C)C1CCCO (configuration not stated),-1,·,·,·
Cc1ccccc1CS(=O)(=O)Cc1ccc(C(=O)NCc2ccccn2)o1,8,6,i,·
Cc1ccccc1Nc1nc(N)nc(CSc2nnnn2-c2ccccc2)n1,3,3,i,·
CCN(CC(=O)Nc1c(F)cccc1F)C(=O)C1CC(=O)N(c2ccccc2OC)C1 (configuration not stated),6,8,12,0
CCc1nc(NCCCN2CCOCC2)c2oc3ccccc3c2n1,10,-10,12,0
CC(NC(=O)c1ccc2c(c1)OCCO2)C(=O)O (configuration not stated),-1,-9,i,·
O=C(c1cccc(S(=O)(=O)N2CCc3ccccc32)c1)N1CCOCC1,8,3,288*,0
CCOC(=O)Cc1c(C)[nH]c(=S)[nH]c1=O,3,0,17*,8
CC1CCN(c2ccccc2NC(=O)c2cc3ccccc3o2)CC1,5,11,97*,0
Cc1ccc(N2C(=O)c3cccc([N+](=O)[O-])c3C2=O)cc1C,12,1,0,·
Cc1ccc(C)c(C(=O)CN2C(=O)NC3(CCCCCCC3)C2=O)c1,2,4,-1,·
Cc1nn2cnnc2c(C)c1Cc1c(F)cccc1Cl,14,0,165*,10
CC(=O)N1CCC(N(CCN2CCOCC2)C(=S)Nc2c(C)cccc2C)CC1,6,-2,i,·
COc1ccc(N2CC(C(=O)N3CCN(c4ccccc4F)CC3)CC2=O)cc1 (configuration not stated),-1,13,0,·
O=C(NCc1ccccc1)C1CCCN(S(=O)(=O)c2cccnc2)C1 (configuration not stated),·,-6,25,0
COc1ccc(CNC(=O)c2ccc(Cl)c(S(=O)(=O)N3CCOCC3)c2)cc1OC,9,0,57*,0
Cn1c(COc2ccccc2)nnc1SCC(=O)NC1CCCC1,-14,7,i,·
CCn1c(SCC(=O)OC)nnc1-c1ccncc1,·,-1,i,·
O=C(O)CN1C(=O)c2cccc3c(Br)ccc1c23,4,3,i,·
Nc1c(Cl)cc(C2=NCCn3nc4cc([N+](=O)[O-])ccc4c32)cc1Cl,·,-4,i,·
SMILES,Mtb hypoxia rep,Yp Topo-I inh,Vc quorum ag-1,Vc quorum ag-2
CCN(CC(=O)Nc1ccccc1OC)C(=O)c1ccc(N(C)S(=O)(=O)c2ccc(C)cc2)cc1,-1,25,-6,·
Cc1ccc(C=NN2CCN(c3ccccn3)CC2)o1,-14,·,·,·
CCCCNC(=O)CN(c1cccc(Br)c1)S(C)(=O)=O,·,-4,32*,0
COc1cccc(N=Nc2c(N)[nH]n3c(=O)cc(-c4ccccc4)nc23)c1,·,-8,-1,·
COc1ccc(C=NNC(=O)CSc2n[nH]c(=O)[nH]c2=O)cc1,5,·,·,·
O=C(NCCC(=O)N1CCN(c2ccccc2F)CC1)c1ccco1,0,1,i,·
CNC(=S)Nc1ccc(-c2nc3ccc(C)cc3s2)cc1,37*,7,0,·
